# From PubChem BioAssay (NCATS)
# Inconclusive results are not listed. Activity calls are given as the source filed them. Calls come from the whole dose curve.
# Assay: qHTS Assay for Lipid Storage Modulators (AID 1519); for activity change, negative = inhibition: % is set by controls: 0 for no effect and ±100 for the full control effect
# Conditions: Drosophila S3 cells, BODIPY lipid droplet/cell ratio, laser cytometry, cells loaded with oleic acid; for activity change, negative = inhibition: at 57.5 µM (top of the series)
# Source text: NIH Molecular Libraries Probe Production Centers Network [MLPCN]
# NIH Chemical Genomics Center [NCGC]
# Assay Submitter (PI): Beller, Mathias; Max-Planck-Institut fur Biophysikalische Chemie
# NCGC Assay Overview: Storing lipids as a reservoir for energy or the anabolism of elementary metabolites is a common feature of probably all cells and is conserved from bacteria to humans. The universal cellular lipid storage organelle is the so-called lipid storage droplet (LD). Although ubiquitous, LDs share a simple structure composed of a hydrophobic core that harbors the storage lipids, which is shielded by a droplet-specific phospholipid monolayer to which proteins are attached. The current model of LD biogenesis involves an incorporation of the lipid core into the membrane leaflets of the endoplasmic reticulum (ER) followed by a subsequent budding-like maturation of a LD, which ultimately pinches off. Once released, LD volume can increase by localized lipogenesis or fusion of existing droplets. Storage lipids are re-mobilized enzymatically by lipase activity. Lipase regulation in the adipocyte is heavily studied and involves multiple components including catecholamine signaling, the LD-associated proteins Perilipin and comparative gene identification-58 (CGI-58) and at least two lipases named hormone sensitive lipase (HSL) and adipocyte triglyceride lipase (ATGL). LD regulation outside of the adipocyte is poorly understood and only few components are known. However, there is an urgent need to learn more about ectopic fat depots as mislocalized storage of lipids, for example in the liver or muscle, is an eminent health problem associated with insulin resistance or the metabolic syndrome. We developed a laser-scanning cytometer assay to enable 1,536-well screening and combined the results of the small molecules screen with an RNAi database based on lipid storage.
# NCGC Assay Protocol Summary:
# We dispensed 4 uL of cells at 1.25 x 10^6 cells/mL into LoBase Aurora COC 1,536-well plates (black walled, clear bottom) with a bottle-valve solenoid-based dispenser (Aurora) to obtain 5,000 cells/well. Triacsin C (Sigma-Aldrich T-4540), an inhibitor of long-chain fatty acyl CoA synthetase that blocks synthesis of triglycerides, was used as a positive control for lipid under-storage. A total of 23 nL of compound solution of different concentrations were transferred to the assay plates using a Kalypsys pin tool equipped with a 1,536-pin array containing 10-nL slotted pins (FP1S10, 0.457-mm diameter, 50.8 mm long; V&P Scientific). One microliter of oleic acid (400 uM) was added, and the plate was lidded with stainless steel rubber gasket lined lids containing pinholes. […] Fluorescence was detected by excitation of the fluorophores with a 488-nm laser on an Acumen Explorer (TTP Lab Tech). The total intensity in channel 1 (500-530 nm) reflected lipid droplet accumulation. […] The ratio of the total intensity in PMT channel 1 over total intensity of channel 3 was also calculated. Percent activity was computed relative to an internal control (100% inhibited lipid droplet deposition due to the presence of 20 uM Triacsin C), which was added to 32 wells/plate.
# [1] = measured here: cell count channel max response
# [2] = measured here: lipid channel max response
# Potency is the fitted concentration of half-maximal effect.
Structure (SMILES),"activity change, negative = inhibition",max response [1],max response [2],Potency
C[N+]1(C)CCc2cc3c(cc2C1C1OC(=O)c2c1ccc1c2OCO1)OCO3 (configuration not stated),2.12% (inactive),1.78%,1.49%,–
COC1C(O)C(C)O[C@@H](OC2CC[C@@]3(C)C4CC[C@]5(C)C(C6=CC(=O)OC6)CC[C@@]5(O)C4CC[C@@H]3C2)C1O (some centres not stated),8.72% (inactive),8.32%,14.8%,–
C=C(C)[C@H]1C2C(=O)O[C@H]1[C@H]1OC(=O)[C@@]34O[C@@H]3C[C@]2(O)[C@@]14C,2.82% (inactive),7.99%,11%,–
C=CCSSCC=C,11.8% (inactive),5.28%,18.2%,–
O=c1c(O)c(-c2ccc(O)c(O)c2)oc2c(O)c(O)cc(O)c12,10.8% (inactive),-1.92%,12.9%,–
CCN(CC)/[N+]([O-])=N/O,8.09% (inactive),-15%,-4.74%,–
COC(=O)/C=C\C(=O)N[C@@H]1CC[C@@]2(O)[C@H]3Cc4ccc(O)c5c4[C@@]2(CCN3CC2CC2)[C@@H]1O5,-0.127% (inactive),-6.87%,-10.5%,–
Cl.Cl.Cl.Cl.Cl.Cl.N.N.N.N.NNNNN.NNNNN.O.O.[Ru].[Ru].[Ru],-5.89% (inactive),-27.5%,-31.1%,–
C=CCN1CCC2(C)c3cc(O)ccc3CC1C2C (configuration not stated),-2.86% (inactive),24.1%,21.8%,–
NC[C@H](CC(=O)O)c1ccc(Cl)cc1,2.02% (inactive),12.8%,19.1%,–
CNCCc1cnc[nH]1,4.08% (inactive),-7.35%,-3.08%,–
C/C=C1/CN2CC[C@]34C(=C(C=O)[C@H]1C[C@@H]23)Nc1ccccc14,-2.11% (inactive),7.61%,5.28%,–
C=C(C)[C@H]1CN[C@H](C(=O)O)[C@@H]1CC(=O)O,2.85% (inactive),-5.55%,-4.1%,–
CC1OC(=O)C(C(C)C)NC(=O)C(C(C)C)OC(=O)C(C(C)C)NC(=O)C(C)OC(=O)C(C(C)C)NC(=O)C(C(C)C)OC(=O)C(C(C)C)NC(=O)C(C)OC(=O)C(C(C)C)NC(=O)C(C(C)C)OC(=O)C(C(C)C)NC1=O (configuration not stated),–,0.207%,-94.2%,316 nM (active)
